# Screens (PubChem BioAssay)
# In the library only some 4% were active in any assay of this set; here they are far more common.
# Mtb UGM inh = Mtb UDP-galactopyranose mutase inhibition; P9WIQ1; purified UGM, fluorescence polarization probe displacement; inhibition, % at 10 µM; actives 0.06% (n = 320,000); AID 504406; in the data active = inhibition above about 10%, passing the limit was not always enough
# Mtb FBA inh = Mtb fructose-bisphosphate aldolase inhibition. actives 2.3% (n = 360,000). inhibition, % at 1 µM. AID 588726. purified M. tuberculosis FBA, fluorescence read-out; in the data active = inhibition above about 27%;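 note: 0% = vehicle and 100% = reference inhibitor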
# GDH-TPI counter = GDH-TPI coupled enzyme inhibition counter-screen | inhibition, % at 4.8 µM | actives 1.2% (n = 360,000) | GDH-TPI coupled enzyme counterscreen, NADH absorbance; in the data active = inhibition above about 30%;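 note: 0% = DMSO wells and 100% = wells lacking the enzyme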
# Rv3671c inh = Rv3671c (M. tuberculosis) protease inhibition | P9WHR9 | inhibition, % at 5.96 µM | actives 0.048% (n = 320,000) | AID 2606; in the data active = inhibition above about 38%;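 note: extracellular domain of Rv3671c used as enzyme; 0% = enzyme with DMSO and 100% = no enzyme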
# Mtb bLac sens = beta-lactam sensitization of Mtb H37Rv | M. tuberculosis H37Rv growth with meropenem, percent inhibition | inhibition, % at 25 µM | AID 434955 | actives 0.27% (n = 330,000); call rule not given here;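 note: growth measured after seven days incubation then overnight dye step; 0% = bacteria only wells and 100% = bacteria with antibiotic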
# RecA intein inh = Mtb RecA intein splicing inhibition; inhibition, % (concentration not given with the values); P9WHJ3; actives 0.75% (n = 290,000); AID 2221; cell-free RecA intein splicing, fluorescence; in the data active = inhibition above about 30%;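 note: 0% = vehicle wells and 100% = reference inhibitor control wells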
# Target sequence (P9WHJ3 whole entry, looked up): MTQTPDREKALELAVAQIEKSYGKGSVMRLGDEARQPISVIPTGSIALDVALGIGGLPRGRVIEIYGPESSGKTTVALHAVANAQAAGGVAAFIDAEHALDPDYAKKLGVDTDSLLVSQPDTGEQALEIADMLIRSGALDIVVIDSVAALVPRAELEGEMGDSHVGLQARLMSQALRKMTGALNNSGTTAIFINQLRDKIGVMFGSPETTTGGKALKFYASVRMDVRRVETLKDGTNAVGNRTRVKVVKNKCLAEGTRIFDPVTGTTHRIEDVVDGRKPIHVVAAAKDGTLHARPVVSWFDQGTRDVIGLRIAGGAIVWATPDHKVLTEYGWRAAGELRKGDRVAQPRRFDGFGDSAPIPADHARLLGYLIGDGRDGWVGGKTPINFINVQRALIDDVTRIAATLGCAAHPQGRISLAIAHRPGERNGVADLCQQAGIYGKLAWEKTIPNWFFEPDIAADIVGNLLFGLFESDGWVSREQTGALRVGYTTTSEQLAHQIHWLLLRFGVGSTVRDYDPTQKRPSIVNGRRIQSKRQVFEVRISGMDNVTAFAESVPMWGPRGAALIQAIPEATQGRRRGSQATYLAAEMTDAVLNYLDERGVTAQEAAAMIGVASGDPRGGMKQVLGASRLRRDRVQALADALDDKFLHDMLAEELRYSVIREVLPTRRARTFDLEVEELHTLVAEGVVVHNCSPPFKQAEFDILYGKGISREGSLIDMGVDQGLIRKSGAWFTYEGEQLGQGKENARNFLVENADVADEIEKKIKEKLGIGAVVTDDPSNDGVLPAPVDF
# * = called active by the depositor; i = inactive; nt = not tested or not shown; + = active, no number.
SMILES,Mtb UGM inh,Mtb FBA inh,GDH-TPI counter,Rv3671c inh,Mtb bLac sens,RecA intein inh
Cc1cccc(NC(=O)CN2C(=O)N/C(=C/c3ccc(C)o3)C2=O)c1,1,-1,29,-2,0,-1
CCN(CC)c1ccc(/C=C2\C(=O)NC(=O)N(Cc3ccco3)C2=O)cc1,-2,-10,31*,-18,4,-1
Cc1ccc(-n2c(SCC3CNC(=O)O3)nnc2-c2ccccc2)cc1C (stereo not drawn),0,nt,nt,1,1,1
O=C(O)c1ccc(-n2cccc2/C=C2/NC(=O)N(c3ccccc3)C2=O)cc1,3,0,32*,4,-4,3
COc1cc(OC)c2c(C)c(Cl)c(=O)oc2c1,2,124*,16,1,12,-1
O=C(Nc1ccc2c(c1)OCO2)c1ccc2nc([C@@H]3O[C@H](CO)[C@H](O)[C@H](O)[C@H]3O)[nH]c2c1,nt,-1,0,nt,nt,nt
Oc1ccc(/C=N/NC(=S)Nc2cccnc2)cc1,3,5,36*,-4,8,-3
CCn1c(SCC(=O)Nc2oc(-c3ccccc3)c(-c3ccccc3)c2C#N)nnc1-c1ccncc1,3,0,32*,-6,1,5
CCC(=O)c1ccccc1OCCN1CCN(Cc2ccccc2)CC1,0,4,-4,-8,-5,0
CCCC(C)(C)C(=O)N1CCC1(C)C(=O)NS(=O)(=O)c1ccccc1Cl (stereo not drawn),nt,4,8,nt,nt,nt
O=C(O)c1ccc(N/N=C/c2cc3cc4c(cc3nc2Cl)OCCO4)cc1,-2,8,39*,-3,-7,-7
COc1cccc2c1C(=O)c1c(O)c3c(c(O)c1C2=O)C[C@@](O)(C(=O)CO)C[C@@H]3O[C@H]1C[C@H](N)[C@H](O)[C@H](C)O1,40*,-8,8,30,97,-8
O=C(NCCCN1CCOCC1)c1c(O)c2cc(Br)cc(Br)c2[nH]c1=O,2,3,0,-11,100,nt
COC(=O)Cn1c(=NC(=O)c2ccc(OC)cc2)sc2cc(OC)ccc21,1,11,36*,-12,-1,-3
O=C(NNC(=O)C12CC3CC(CC(C3)C1)C2)c1csc(N2CCOCC2)n1,0,1,7,17,-2,-1
O=c1nc2scc(-c3ccccc3)n2c2ccccc12,1,5,36*,-5,4,-5
Cc1ccc(SCc2[nH]nc3c2C(c2cccnc2)C(C#N)=C(N)O3)cc1 (stereo not drawn),1,-1,6,-16,1,13
O=C(Nc1cccnc1)c1cc2c(ccc3ccccc32)o1,-3,0,32*,-30,-2,-1
CCN1CCN(S(=O)(=O)c2cc(OCC(=O)NC3CCCCC3)c(C)cc2Cl)CC1,3,-7,52*,-3,6,-5
CCn1c(SCC(=O)Nc2oc(-c3ccccc3)c(-c3ccccc3)c2C#N)nnc1-c1ccco1,-1,-2,14,-15,3,nt
O=C(O)c1cccc(Cn2c(Cl)c(/C=N/NC(=O)c3ccccc3)sc2=O)c1,-1,-7,56*,0,0,2
O=C1C(=O)c2c(ccc3ccccc23)-c2ccccc21,nt,-1,-15,nt,nt,nt
COc1ccccc1NC(=O)Nc1ccccc1Br,-1,-3,-2,-3,2,-2
COc1cc2c(cc1NC(=O)CCCCCN1C(=O)CCC1=O)oc1ccccc12,-1,-6,17,-2,nt,-2
O=Cc1s/c(=N\S(=O)(=O)c2ccccc2)n(CCCCl)c1Cl,nt,-2,-5,nt,nt,95*
SMILES,Mtb UGM inh,Mtb FBA inh,GDH-TPI counter,Rv3671c inh,Mtb bLac sens,RecA intein inh
CC(=O)Nc1ccc2ccccc2c1,4,-1,9,-5,77,-2
Cc1ccc(C(=O)OCC(=O)Nc2cc(Cl)ccc2C#N)o1,nt,0,-2,nt,nt,nt
Cc1cc(C)c([N+](=O)[O-])cc1-c1ccc(/C=N/c2c(-c3ccco3)nc3ccccn23)o1,4,1,33*,8,3,5
CC(Oc1ccc2c3c(c(=O)oc2c1)CCC3)C(=O)NCC1CCC(C(=O)O)CC1 (stereo not drawn),5,21,14,-1,-12,1
C=CCn1c(N)c(C(=O)NCC2CCCO2)c2nc3ccccc3nc21 (stereo not drawn),3,144*,4,-123,4,i
Nc1c(S(=O)(=O)c2cccc(Cl)c2)c2nc3ccccc3nc2n1CCN1CCOCC1,-1,8,13,2,3,-9
Cn1c2ccccc2c(=O)c2cc(C#Cc3cccc(N)c3)ccc21,2,8,15,-12,2,nt
CSC1=C(C#N)C(c2ccccc2C)C(C#N)=C(N)N1 (stereo not drawn),0,0,17,5,-8,-3
Cc1c(C)n(CC(O)CN(CCO)CCO)c2ccccc12 (stereo not drawn),-1,6,-2,-9,4,-2
COc1cc(C(=O)Nc2ccc(-c3nc4cc(C)ccc4o3)c(O)c2)cc(OC)c1OC,0,11,34*,7,-4,-5
O=C(COC(=O)CCN1C(=O)c2cccc([N+](=O)[O-])c2C1=O)NC1CCS(=O)(=O)C1 (stereo not drawn),nt,2,-4,1,3,-4
COc1cc(OC)cc(C(=O)N[C@H](C(=O)NC23CC4CC(CC(C4)C2)C3)C(C)C)c1,0,-2,2,10,-4,0
Cc1ccsc1C(=O)OCC(=O)c1cc(C)n(C)c1C,3,114*,2,-6,-1,nt
O=C(N/N=C/c1c[nH]c2ccc(Br)cc12)C1CC1,-1,10,32*,-4,3,0
CC1CCCN(Cc2c(O)ccc3c4c(c(=O)oc23)CCCC4)C1 (stereo not drawn),1,nt,28,-6,-5,-57
COc1ccc(OC)c(NC(=O)CSc2nc3scc(C)c3c(=O)[nH]2)c1,-1,0,0,0,-1,1
c1ccc(Cn2c(-c3ccco3)nc3nc4ccccc4nc32)cc1,1,+,21,-20,-6,-14
CCN(CC)c1ccc(/C=C2/C(=O)NC(=O)N(CC3CCCO3)C2=O)cc1 (stereo not drawn),4,-1,40*,-40,-5,-3
CCOc1cccc(/C=N/NC(=O)c2cccnc2)c1O,0,-4,31*,3,52,-2
CN(C)c1ccc(/C=N/N2CCN(c3ccccn3)CC2)cc1,1,-3,39*,1,-9,-2
NC(c1csc(Nc2nncc3ccccc23)n1)C1CCCCC1 (stereo not drawn),nt,4,8,nt,nt,nt
